Shown are actives, neighbours in structure and some others; about 21% of the full set was active somewhere.
D3 antag: D3 dopamine receptor (human) antagonism | P35462 | D3R cells, DiscoveRx beta-arrestin luminescence, antagonist mode; hits give low values | max response, negative = inhibition, % | 360,000 compounds, 2.5% hits; in the data active = max response below about -50%; inconclusive = no clear call, values can overlap the other calls
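Cells plated overnight at 1500 cells/well, then exposed to library compounds with dopamine controls for 90 minutes at 37 degrees C. DiscoveRx reagent added for 30–60 minutes at room temperature; luminescence read, quantitative HTS format.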
TDP1 cell CPT: growth inhibition of DT40 Tdp1-/-;hTDP1 cells with camptothecin (screen for TDP1 inhibitors) | chicken DT40 Tdp1-/-;hTDP1 cells + 20 nM CPT, ATP luminescence, 48 h | Potency, µM (titrated, usually from 46.2 µM), most hits filed as inhibitors | 420,000 compounds, 12% hits | AID 686979; note: nearly all actives have a fitted effect of over 55% in size
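Cell growth measured by CellTiter-Glo luminescence after a minimum 48 h, 37 C compound exposure with 20 nM CPT in Tdp1-knockout DT40 cells stably expressing hTDP1, seeded 400/well; qHTS titration format.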
IL1B secr inh: inhibitors of inflammasome signaling (IL-1 beta secretion); 360,000 compounds, 4.7% hits; THP-1 LPS/ATP IL-1B secretion, AlphaLISA, 16 h; hits give low values; activity change, % at 57.5 µM; AID 743279; in the data active = activity change below about -50%; inconclusive = mostly about -30% to -49%
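THP-1 cells pretreated 1 hr with compounds (up to 57.5 uM final), then stimulated with LPS (250 ng/mL final) plus ATP (1.25 mM final); secreted IL-1B measured by AlphaLISA after 16 hr, decreased signal indicating inhibition.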
DT40 TDP1 no CPT: qHTS for Inhibitors of human tyrosyl-DNA phosphodiesterase 1 (TDP1): qHTS in cells in absence of CPT | AID 686978, 2013 | DT40 Tdp1-/- hTDP1 cells, no CPT, ATP luminescence, 48 h | Potency, µM (doses to about 46.2 µM), hits mostly inhibitors | 420,000 compounds, 15% hits; note: nearly all actives have a fitted effect of over 55% in size
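DT40 Tdp1-/-;hTDP1 cells, no CPT (DMSO vehicle only), 400 cells/well; compounds pin-transferred; ≥48 hr, 37 °C; CellTiter-Glo 30 min RT dark, luminescence read.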
DRD3 agonist: D3 dopamine receptor (human) agonism; P35462; D3R DiscoveRx beta-arrestin cells, luminescence, 90 min; max activation, %; 410,000 compounds, 0.58% hits; AID 652048; in the data active = max activation above about 30%
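Agonist-mode cell screen: cells plated at 1500/well and incubated overnight at 37 °C, then exposed to library compounds for 90 min at 37 °C. Detection reagent was added for 30–60 min at room temperature, and luminescence was read.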
ClpP mod: qHTS Assay for Activators of ClpP. ATP-dependent Clp protease proteolytic subunit (Bacillus subtilis (strain 168)), P80244. purified B. subtilis ClpP, FRET peptide cleavage, 20 min. Potency, µM (top dose mostly 57.5 µM). 340,000 compounds, 1.9% hits. AID 651965, 2013; active = well fitted falling curve with a large enough effect; inconclusive = small, poorly fitted or top-dose-only effect; inactive = no such curve, though single readings can be large or run the other way; note: the source files actives as falling curves though it sought activators and does not explain the sign; nearly all actives have a fitted effect of over 65% in size
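ClpP 10 microg/mL final, pH 8 Tris/KCl buffer with BSA, glycerol, Tween-20; compound pinned in; FRET-FV substrate; RT 20 min; Ex320/Em430; ΔFRET vs ADEP 5.8 microM, DMSO, no enzyme.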
A number is an active result; . = inactive; ? = inconclusive; / = no result shown; ! = not active in a repeat; [ ] = another dose, or the depositor's remark. Unless noted, calls come from the whole dose curve; as a rule, active = well fitted inhibition curve with a large enough effect; inconclusive = small, poorly fitted or top-dose-only effect; inactive = flat fitted curve, though single readings scatter.

SMILES	D3 antag	TDP1 cell CPT	IL1B secr inh	DT40 TDP1 no CPT	DRD3 agonist	ClpP mod
O=C(COC(=O)c1cc([N+](=O)[O-])ccc1N1CCOCC1)Nc1ccccc1OC(F)F	.	.	.	.	.	.
COc1ccc(-c2nc3ccccc3o2)cc1NC(=O)c1ccc(Br)o1	.	?	.	?	.	22µM
Cc1ccc(F)cc1NC(=O)Cn1c(=O)nc(-c2ccccc2F)c2cc(Cl)ccc21	/	.	/	?	.	.
COCCCNC(=O)CCCCn1c(=O)c2ccccc2n(CC(=O)Nc2ccc(C)cc2C)c1=O	/	.	/	.	.	.
CC(O)c1nc2ccccc2n1CCCCOc1ccccc1 (stereo unspecified)	.	.	.	14.6µM	.	/
COc1ccc(CNC(=O)CN2C(=O)C(c3ccccc3)Oc3cccnc32)cc1 (stereo unspecified)	.	.	.	?	.	.
CCc1ccc(CNC(=O)C2CCN(S(=O)(=O)N3CCC4(CC3)OCCO4)CC2)cc1	.	?	.	.	.	.
Cc1ccc(-c2noc(CCC(=O)NCC3CCCO3)n2)cc1 (stereo unspecified)	.	.	.	.	.	.
CC1=CC(=Nc2c(C)n(C)n(-c3ccccc3)c2=O)C=C(C)C1=O	.	?	.	20.6µM	.	.
CCCc1cc(=O)oc2cc(OCC(=O)NCCc3ccc(S(N)(=O)=O)cc3)ccc12	.	.	.	.	.	.
COc1ccc(Cl)cc1NC(=O)Cn1nnc2sc(-c3ccccc3)cc2c1=O	/	?	/	?	.	.
COc1ccc(S(=O)(=O)N2CCC(C(=O)N[C@@H](C)C(=O)NC3CCCC3)CC2)cc1	.	16µM	.	?	.	.
O=C(NCc1csc(-c2cccs2)n1)Nc1ccc(F)cc1F	.	?	.	12µM	.	.
Cc1ccc(C2C(C#N)=C(N)Oc3n[nH]c(-c4ccccc4)c32)o1 (stereo unspecified)	.	13µM	.	23µM	.	.
Cn1c(=O)cc(SCC(=O)N2CCN(c3ccccn3)CC2)c2ccccc21	.	?	-50	?	.	.
Cc1ccc(/C=C\c2nccc3c2[nH]c2ccccc23)cc1	?	?	.	?	.	.
O=C(c1cccc(N2CCCC2=O)c1)N1CCN(c2cccc(Cl)c2)CC1	.	?	.	3.3µM	.	.
CC(C)(C)c1ccc(OCc2ccc(C(=O)NCc3cccnc3)o2)cc1	.	21µM	.	8.2µM	.	.
CCO[C@@H]1OC(C(=O)N2CCN(Cc3ccc4c(c3)OCO4)CC2)=C[C@H](c2cn(C(C)=O)c3ccccc23)[C@H]1CCCO	.	?	?	?	.	.
COC(=O)CN(c1ccccc1[N+](=O)[O-])S(=O)(=O)c1ccccc1	.	.	.	.	.	/
CCOC(=O)c1ccc(N2C(=O)c3n[nH]c(C)c3C2c2ccccc2OC)cc1 (stereo unspecified)	/	16µM	/	18µM	.	.
CC(C)(C)C1CCc2oc3ccc(NS(=O)(=O)c4ccc(C(=O)O)cc4)cc3c2C1 (stereo unspecified)	/	.	/	.	.	.
COc1ccc(NC(=O)CCS(=O)(=O)c2nc(-c3ccc4c(c3)OCO4)cc(C(F)(F)F)n2)cc1OC	/	?	/	?	.	.
CC(NS(=O)(=O)c1ccc(Cl)cc1)C(=O)NCCC1=CCCCC1 (stereo unspecified)	.	.	.	?	.	/
CN(CC(=O)Nc1ccc(Cl)cc1)CC(=O)Nc1cccc(Br)c1	.	.	?	?	.	/
SMILES	D3 antag	TDP1 cell CPT	IL1B secr inh	DT40 TDP1 no CPT	DRD3 agonist	ClpP mod
CCOC(=O)c1ccc(S(=O)(=O)N2CC(=O)Nc3ccccc32)cc1	.	18µM	.	18µM	.	/
O=C(OCCN=C1NS(=O)(=O)c2ccccc21)c1ccccc1F	.	.	.	.	.	/
CC(C)CNC(=O)Nc1ccc(F)c(Cl)c1	.	.	?	.	.	/
CN(/N=C/c1ccncc1)c1cnc2ccccc2n1	.	.	.	?	.	.
Cc1cccc(C)c1NC(=O)CCCCCC1NC(=O)NC1C (stereo unspecified)	.	.	-55	.	.	/
Nc1nc(CN2CCN(C(c3ccccc3)c3ccccc3)CC2)nc(Nc2ccccc2)n1	.	?	.	23.1µM	.	.
O=C(CCCCCBr)N1CCC(CC2CC(c3ccc(Cl)cc3)=NO2)(C(=O)NCC2CCCCC2)CC1 (stereo unspecified)	.	.	.	?	.	.
CCN(CC(=O)NCc1ccc(F)cc1)C(=O)c1cccnc1SC	.	.	.	.	.	/
Nc1ccc2c(c1)C(=NO)c1ccccc1-2	.	18µM	.	8.2µM	.	?
O=C(O)CN1C(=O)/C(=C/c2ccc(N3CCCCC3)o2)SC1=S	.	?	.	23µM	.	.
CCOC(=O)CSc1nc2ccc(NC(=O)c3ccccc3F)cc2s1	/	.	/	.	.	.
COc1ccc(-n2nnnc2C(c2cccc3ccccc23)N2CCN(C/C=C/c3ccccc3)CC2)cc1 (stereo unspecified)	-92	7.3µM	.	8.2µM	.	.
COCCCNC(=O)c1c(NC(=O)Cc2coc3cc(C)cc(C)c23)sc2c1CCCC2	/	?	/	?	.	?
CCN1CCN(C(=O)COCc2cc(-c3ccc4c(c3)OCO4)on2)CC1	.	.	.	.	.	.
COC(=O)COc1ccc(S(=O)(=O)N2CCCCCC2)cc1	.	.	.	.	.	/
COc1ccc(S(=O)(=O)NCC(=O)N(CC(=O)NCc2ccco2)Cc2ccccc2)cc1	.	.	.	.	.	/
Oc1ccc(C2=NNC(=NCc3ccc4c(c3)OCO4)SC2)c(O)c1	.	3.7µM	.	4.6µM	.	.
Oc1ccc(C(=S)N2CCCCCC2)cc1	.	.	.	.	.	.
CCCOc1ccccc1C1NC(=O)NC(C)=C1C(=O)OCc1ccccc1 (stereo unspecified)	.	23.1µM	-71.3	?	.	.
Cc1cccc(NC(=O)CSc2nc(C)c(CC(=O)c3ccc(Br)cc3)c(C)c2C#N)c1C	-53	13µM	.	15µM	.	.
Oc1ccc(C=NNC(=S)Nc2ccccc2)nc1	.	5.2µM	.	5.2µM	.	.
O=C(NCCCN1CCOCC1)c1cccc(S(=O)(=O)N2CCc3ccccc3C2)c1	-57	?	.	?	.	/
CCOC(=O)C1CCN(C(=O)c2ccc3c(=O)n4nc(Nc5ccccc5)sc4nc3c2)CC1	.	21µM	.	15µM	.	.
COc1ccccc1N1CCN(S(=O)(=O)CCNC(=O)Cc2ccc(F)cc2)CC1	.	21µM	.	?	.	.
N#Cc1cccc(C(=O)N(CCc2ccccc2)Cc2cccs2)c1	.	?	.	26µM	.	/
Cc1ccc(-n2nc(C(=O)N3CCCCC3C)c(=O)n(C)c2=O)cc1 (stereo unspecified)	/	.	/	.	.	.
CCC(=O)Nc1cccc(C(=O)N(Cc2ccccc2)Cc2ccccc2)c1	.	?	.	?	.	.
CC(C)C[C@H](NC(=O)c1[nH]cnc1C(=O)Nc1ccccc1F)C(=O)OC(C)(C)C	.	.	.	23µM	.	.
